The results in this text go back to PubChem BioAssay (NCATS).

Inconclusive results are not listed. Calls of active or inactive are those of the source. Calls come from the whole dose curve.

Sequence of Retinoic acid receptor RXR-alpha (Homo sapiens) (P19793 whole entry, looked up): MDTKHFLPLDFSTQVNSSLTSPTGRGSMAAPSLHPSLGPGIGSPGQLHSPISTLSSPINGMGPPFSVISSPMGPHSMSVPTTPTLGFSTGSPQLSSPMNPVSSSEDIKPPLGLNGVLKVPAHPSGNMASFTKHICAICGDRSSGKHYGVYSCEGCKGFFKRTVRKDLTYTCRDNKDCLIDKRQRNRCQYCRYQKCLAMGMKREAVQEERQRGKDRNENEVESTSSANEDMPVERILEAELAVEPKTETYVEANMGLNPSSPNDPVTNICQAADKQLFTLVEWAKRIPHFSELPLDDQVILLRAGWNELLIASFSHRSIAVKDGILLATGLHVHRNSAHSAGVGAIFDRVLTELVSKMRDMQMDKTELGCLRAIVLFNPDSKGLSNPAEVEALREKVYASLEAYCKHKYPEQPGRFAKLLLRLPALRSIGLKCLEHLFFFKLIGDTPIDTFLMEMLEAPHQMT

This assay addresses Retinoic acid receptor RXR-alpha (Homo sapiens) (UniProt P19793). In words: qHTS assay for small molecule agonists of retinoid X receptor alpha signaling (AID 588544). The settings on record: HEK293T RXRa-UAS-bla, beta-lactamase reporter, 18 h; series mostly up to 76.7 µM. The source says: NIH Chemical Genomics Center [NCGC] U.S. Environmental Protection Agency [EPA] National Institutes of Environmental Health Sciences [NIEHS] National Toxicology Program [NTP] NCGC Assay Overview The Retinoid X receptor (RXR), a nuclear hormone receptor is expressed in liver, spleen, placenta, epidermis, central nervous system. These receptors are able to form homo and heterodimers with other nuclear receptors and due to this heterodimerizing ability, RXR functions as master regulators producing diverse physiological effects. Three subtypes of RXR exist; alpha, beta and gamma. Retinoid X receptor alpha (RXR-alpha) has potential roles in metabolic signaling pathways, skin alopecia, dermal cysts, cardiac development, insulin sensitization etc. Therefore screening environmental chemicals on RXR-alpha signaling can be used for the studies focused on such therapeutic applications.
NCGC Assay Protocol Summary Using a beta-lactamase reporter-gene under control of Retinoid X receptor--alpha (RXR-alpha) response element, a cell-based assay [GeneBLAzer (RXR-alpha -UAS-bla assay developed by Invitrogen] was used to measure RXR-alpha ligands signaling. GeneBLAzer RXR-alpha -UAS-bla HEK293T cells were used with assay medium containing 2% charcoal-stripped FBS. The assay was performed in clear bottom black Greiner 1536-well plates. 9-cis-retinoic acid was used in the screen as the positive control. Library compounds were measured for their ability to stimulate the reporter gene activity. Compounds were screened in a titration series in 1536-well format. The fluorescence intensity (405 nm excitation, 460/530 nm emission) was measured using an EnVision plate reader. Data was normalized relative to 9-cis-retinoic acid control (500 nM, 100%), and DMSO only wells (basal, 0%). Concentration-response titration points for each compound were fitted to the Hill equation yielding concentrations of half-maximal stimulation (EC50) and maximal response (efficacy) values. qHTS protocol for RXR-alpha beta-lactamase assay in agonist mode [Step] [Parameter] [Value] [Description] 1. Reagent; 6 uL; 2500 cells/well 2. Incubation; 37 C for 4 hrs 3. Compounds; 23 nL; 0.59 nM to 92 uM 4. Controls (9-cis-retinoic acid); 23 nL, - One column with dose response, start 38 uM, 1:3 dilutions in duplicates - Final concentrations of 500 nM and 50 nM in two columns 5. Incubation; 37 C for 18 hrs 6. Detection reagent; 1 uL of CCF4-dye 7. Incubation; RT for 2 hrs 8. Detection; Fluorescence; Envision plate reader
On the technique in general: In qHTS, concentration-response curves come from the screen itself.
Regarding `c1ccc(Nc2ccc(Nc3ccccc3)cc2)cc1`, the compound was classed as inactive. For `c1ccc(OCC2CO2)cc1` (stereo not given) the value was “inactive”. `Clc1ccc(C(Cl)(Cl)Cl)c(Cl)c1`: the compound was classed as inactive. As to `O=C(Cc1ccccc1)OCc1ccccc1`, the call was inactive. Consider `CC(C)CC(C)N` (stereo not given), for which the outcome was inactive. The value for `C=CC(=O)OCC(C)C` was “inactive”; that for `O=[N+]([O-])c1cccc(CCl)c1` was “inactive”; that for `CC(C)CON=O` was “inactive”.

For `Clc1ccccc1`, the outcome was inactive. For `Cl/C=C/Cl`, the outcome was inactive. As to `CCCCC(CC)COC(=O)c1ccc(C(=O)OCC(CC)CCCC)c(C(=O)OCC(CC)CCCC)c1` (stereo not given), the compound was called inactive. For `Oc1ccc(Cl)c(Cl)c1Cl` the value was “inactive”; for `BrCC(Br)C1CCC(Br)C(Br)C1` (stereo not given), “inactive”. For `N#CC(Br)Br` the value was “inactive”. Regarding `Cc1ccccc1[N+](=O)[O-]`, the result was inactive. For `O=P(OCCCl)(OCCCl)OCCCl` the value was “inactive”. For `C=COC(C)=O` the value was “inactive”.

Turning to `CCOP(=S)(OCC)Oc1nc(Cl)c(Cl)cc1Cl`, the outcome was inactive. Regarding `CC(C)[C@]12CC(=O)[C@H](C)[C@H]1C2`, the compound was classed as inactive. Regarding `C/C=C/CC#N`, the outcome was inactive. Take `Cc1coc2c1CCC(C)C2` (stereo not given): the result was inactive. Consider `Nc1cc(Cl)ccc1Cl`, for which the result was inactive. Turning to `O=C(O)CBr`, the result was inactive. `C=CCBr`: the result was inactive. For `COc1c(C(C)(C)C)cc([N+](=O)[O-])c(C)c1[N+](=O)[O-]` the value was “inactive”. For `O=[N+]([O-])c1cccc(O)c1` the value was “inactive”. As to `c1ccc(P(c2ccccc2)c2ccccc2)cc1`, the compound was classed as inactive. `Oc1cc(Cl)cc(Cl)c1`: the result was inactive. For `Cc1cnc[nH]1` the value was “inactive”.

Consider `C/C=C/C=O`, for which the call was inactive.

Regarding `CCCCOCC1CO1` (stereo not given), the outcome was inactive.

In the case of `O=[N+]([O-])c1cc(Cl)c(Cl)cc1Cl`, the call was inactive.

Turning to `Cc1cccc(C)c1N`, the compound was called inactive. For `COc1ccc(C=O)cc1` the value was “inactive”.

Take `Cc1ccc(N)cc1Cl`: the outcome was inactive. For the compound `C=CC=O`, the outcome was inactive. The value for `CCCCOC(=O)c1ccccc1N` was “inactive”; that for `CN(C)c1ccc(N)cc1` was “inactive”. Take `CCCBr`: the outcome was inactive. In the case of `Cc1ccc(N)cc1N`, the compound was classed as inactive.
